Data as given in PubChem BioAssay.
Activity calls are given as the source filed them.

Legend:
Albumin (Bos taurus) = Albumin (Bos taurus) (UniProt P02769); assay: compounds binding labelled BSA control protein – biochemical, small-molecule microarray, Alexa647 label, 635/667 nm fluorescence, artefact control for SMM control protein annotation, profiling panel (AID 1118); settings: BSA-A647 binding, fluorescence 635 nm, higher = more signal;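 also: score merges 667 nm emission intensity and signal-to-noise per printed compound spot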
Sequence of Albumin (Bos taurus) (P02769 whole entry, looked up): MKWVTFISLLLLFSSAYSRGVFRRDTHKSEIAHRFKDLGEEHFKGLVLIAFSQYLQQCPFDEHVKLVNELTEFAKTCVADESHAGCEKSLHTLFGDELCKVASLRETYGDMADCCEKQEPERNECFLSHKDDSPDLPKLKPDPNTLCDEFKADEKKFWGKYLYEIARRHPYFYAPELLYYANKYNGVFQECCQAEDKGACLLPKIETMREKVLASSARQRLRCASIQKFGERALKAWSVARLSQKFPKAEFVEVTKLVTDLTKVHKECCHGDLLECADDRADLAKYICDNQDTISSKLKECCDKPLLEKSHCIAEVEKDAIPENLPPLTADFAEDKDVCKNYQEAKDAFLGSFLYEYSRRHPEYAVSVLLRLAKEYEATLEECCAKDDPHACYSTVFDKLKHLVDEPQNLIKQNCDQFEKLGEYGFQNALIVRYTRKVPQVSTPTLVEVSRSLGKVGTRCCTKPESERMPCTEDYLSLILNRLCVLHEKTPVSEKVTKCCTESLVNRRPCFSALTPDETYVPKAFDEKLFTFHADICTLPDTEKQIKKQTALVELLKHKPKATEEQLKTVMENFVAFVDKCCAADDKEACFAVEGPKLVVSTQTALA

[1] = probe aXIP binding to arrayed compounds – biochemical, NeuroSMM set, 635/667 nm fluorescence, primary screen (AID 1119); settings: small-molecule microarray, higher = more signal, called active from +8 up or from −8 down;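 also: probe is the protein aXip251-270 applied at 1 µg/mL to compound-printed slides; binding of probe to printed compounds measured as 667 nm fluorescence plus signal to noise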
[2] = probe aNOTCH3 binding on compound microarray – biochemical, small-molecule microarray, 635/667 nm fluorescence, primary screen (AID 1120); settings: higher = more signal;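 also: probe is a biotin-tagged antibody raised against NOTCH3 rather than NOTCH3 protein; score merges spot fluorescence near 667 nm with spot signal to noise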
[3] = probe aNOTCH2 binding on compound microarray – biochemical, small-molecule microarray, 635/667 nm fluorescence, primary screen (AID 1121); settings: higher = more signal;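 also: score merges feature fluorescence read at 667 nm with its signal to noise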
[4] = target: Carbonic anhydrase 2 (Homo sapiens) (UniProt P00918); assay: compounds binding carbonic anhydrase 2 – biochemical, small-molecule microarray, Alexa647-labelled CAII, profiling panel (AID 1122); settings: CAII-A647 binding fluorescence, higher = more signal
[5] = COS7 lysate on small-molecule microarray, probe aHis, 635 nm (AID 1123); settings: COS7 cell lysate, fluorescence, higher = more signal;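 also: z-score combines 667nm fluorescence intensity with signal-to-noise per printed compound spot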
[6] = probe aLAP1 signal on lysate-treated microarray – cell lysate, small-molecule microarray, COS7 lysate, primary screen (AID 1124); settings: probe aLAP1, fluorescence, higher = more signal;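 also: lysate comes from COS7 cells expressing LAP1 and is applied at 0.3 µg/mL; score merges spot fluorescence near 667 nm with signal-to-noise over triplicate slides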
Sam68 (KHDRBS1) = assay: compounds binding KHDRBS1 protein – biochemical, small-molecule microarray, 635 nm fluorescence, primary screen (AID 1125); settings: higher = more signal;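 also: score merges 667 nm channel intensity with signal to noise over triplicate slides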
[7] = test system: Chordin-like protein 2 (CHRDL2); assay: compounds binding chordin-like 2 – biochemical, small-molecule microarray, 635 nm fluorescence, primary screen (AID 1126); settings: fluorescence 635 nm, higher = more signal;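 also: printed compound slides probed with Chrdl2 protein at 4 µg/mL for 1 h at 4 C; score merges 667 nm emission intensity with signal to noise over three replicate slides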
[8] = target: Concanavalin-A (Canavalia ensiformis) (UniProt P02866); assay: compounds binding concanavalin A lectin – biochemical, small-molecule microarray, Alexa647 label, 635 nm, artefact control for SMM control protein annotation, primary screen (AID 1127); settings: ConA-A647 binding fluorescence, higher = more signal;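 also: z combines 667 nm emission intensity with signal-to-noise across three replicate slides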
Sequence of Concanavalin-A (Canavalia ensiformis) (P02866 whole entry, looked up): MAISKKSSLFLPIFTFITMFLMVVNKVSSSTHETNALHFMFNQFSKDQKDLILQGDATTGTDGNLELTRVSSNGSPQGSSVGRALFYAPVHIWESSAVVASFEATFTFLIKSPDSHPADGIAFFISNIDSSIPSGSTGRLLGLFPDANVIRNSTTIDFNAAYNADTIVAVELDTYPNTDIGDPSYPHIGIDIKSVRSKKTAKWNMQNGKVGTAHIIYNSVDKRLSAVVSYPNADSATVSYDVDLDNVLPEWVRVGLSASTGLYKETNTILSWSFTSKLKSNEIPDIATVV

| SMILES | composite z-score (Albumin (Bos taurus)) | composite Z-score [1] | composite z-score [2] | composite z-score [3] | composite z-score [4] | composite z-score [5] | composite z-score [6] | composite z-score (Sam68 (KHDRBS1)) | composite z-score [7] | composite z-score [8] |
| --- | --- | --- | --- | --- | --- | --- | --- | --- | --- | --- |
| O=C1NC(=O)C2C1C=CC(C(O)c1ccc3c(c1)OCO3)N2Nc1ccccn1 (stereo not given) | 0.939 | 0.246 (inactive) | -0.0324 | -0.12 | 0.555 | 2.99 | 0.183 | 0.153 | 0.704 | 0.667 |
| NC(=O)N1C(=O)C2C(C1=O)C1C=C(c3ccc(CO)cc3)C2C(C2CC2)N1Cc1sc2ccccc2c1Cl (stereo not given) | 0.849 | 0.742 (inactive) | 0.0225 | -0.101 | 0.468 | 1.67 | 0.733 | 1.31 | 0.441 | 1.18 |
| O=c1cccc(-c2cccc(Cl)c2)o1 | 0.271 | 1.25 (inactive) | -0.0164 | -0.161 | -0.0655 | 0.043 | 0.275 | 0.159 | 0.0809 | 0.164 |
| COc1cc2c(cc1OC)CN(C(=O)[C@H]1[C@@H]3C(=O)O[C@@H](c4ccccc4)[C@@H](c4ccccc4)N3[C@@H](c3ccc(OCCO)cc3)[C@]13C(=O)Nc1ccc(C#CCCO)cc13)CC2 | 0.592 | 0.524 (inactive) | 0.0418 | 0.0292 | 0.434 | 2.2 | 1.25 | 1.29 | 0.0602 | 1.11 |
| CC(C)(C)OC(=O)CC[C@]1(C(=O)NCCN2CCOCC2)N=C(c2ccc(OCCCO)cc2)O[C@H]1c1ccccc1 | 0.824 | -0.985 (inactive) | 0.0636 | -0.075 | 0.745 | 2.28 | -0.657 | 0.218 | -1.21 | 1.16 |
| Cc1ccc(F)cc1S(=O)(=O)N[C@@H]1CCN(Cc2ccc(Oc3ccccc3)cc2)C1 | -0.274 | -0.608 (inactive) | 0.154 | -0.165 | 0.304 | -0.13 | -0.305 | -0.68 | 0.861 | -0.905 |
| C[C@@H](OCc1ccccc1)C1NC(=O)[C@@]23C(=O)N[C@@H](Cc4ccccc4)C2[C@H](C)[C@@]2(C)O[C@H]2C3/C=C/C/C=C\CNC(=O)CNC1=O (stereo not given in full) | 0.651 | 0.536 (inactive) | -0.0647 | -0.133 | 0.721 | -0.282 | 0.234 | -1.28 | 0.0667 | -2.32 |
| CC(=O)n1cc(C(O)C2C=CC3C(=O)N(c4ccccc4)C(=O)C3N2Nc2ccccc2)c2ccccc21 (stereo not given) | 0.408 | 0.197 (inactive) | 0.504 | 0.207 | 0.788 | 1.08 | 0.697 | 0.897 | 0.8 | 0.183 |
| O=C(NC1CC1)[C@@H]1c2ccccc2C(=O)N(Cc2ccccc2)[C@H]1c1ccc(CO)cc1 | 0.0082 | 0.081 (inactive) | -0.272 | -0.127 | 0.698 | 2.72 | 1.36 | 0.372 | -0.346 | 0.38 |
| [N-]=[N+]=NCc1ccccc1C[C@@]1(C(=O)NCCN2CCOCC2)N=C(c2ccc(OCCCO)cc2)O[C@@H]1c1ccccc1N=[N+]=[N-] | 0.678 | 0.653 (inactive) | 0.163 | -0.116 | 0.419 | 1.6 | 0.276 | 1.3 | -0.396 | 1.09 |
| C[N+](C)(C)CCCC[C@@H]1NC(=O)[C@@H]2C[C@H](C(=O)O)[C@H](c3ccc(O)cc3)N2C1=O | 0.594 | -0.238 (inactive) | -0.223 | -0.0798 | 0.381 | -0.555 | -0.534 | -2.19 | -0.827 | 0.0317 |
| CCOC(=O)C[C@H]1[C@H](OC(=O)c2ccccc2-c2ccccc2)[C@@H](NC(=O)CC(C)C)c2cc(OCCCO)ccc2N1C(=O)c1ccc2ccccc2n1 | 0.641 | 0.675 (inactive) | -0.0031 | -0.13 | 0.431 | 0.578 | 0.452 | 0.569 | 0.224 | 0.629 |
| O=C1O[C@@H](c2ccccc2)[C@@H](c2ccccc2)N2[C@@H](c3ccc(O)cc3)[C@]3(C(=O)Nc4ccccc43)[C@@H](C(=O)Nc3nc4ccccc4s3)[C@H]12 | 0.625 | -0.8 (inactive) | 0.0695 | -0.144 | 0.613 | 1.39 | 0.399 | 1.31 | 0.0129 | 1.17 |
| O=C1O[C@H](c2ccccc2)[C@H](c2ccccc2)N2[C@H]1[C@@H](C(=O)O)[C@]1(C(=O)Nc3ccccc31)[C@H]2c1ccc(O)cc1 | -0.731 | -0.0012 (inactive) | -0.135 | -0.131 | 0.673 | 0.969 | 1.01 | -0.43 | -0.632 | 0.586 |
| COC(=O)[C@@]1(Cc2ccccc2)[C@H]2c3cc(C(=O)N4CCCC4)n(Cc4ccsc4Br)c3C[C@H]2CN1C(=O)c1ccccc1 | 0.842 | -0.314 (inactive) | 0.485 | 0.244 | 0.555 | 2.45 | -0.0293 | 1.33 | -0.265 | 1.01 |
| Cc1ccc(S[C@]2(C(=O)NC(C)C)CC(=O)N(C3Cc4ccccc4C3)[C@@H]2c2ccc(CO)cc2I)cc1 | -0.25 | 0.0777 (inactive) | -0.641 | -0.359 | 0.825 | 3.04 | 0.387 | 0.318 | 0.02 | -0.181 |
| CN1C(=O)C2C(C1=O)C1C=C(c3ccc(CO)cc3)C2C(c2cccs2)N1Cc1cccc(OC(F)(F)F)c1 (stereo not given) | 0.866 | -0.228 (inactive) | 0.0824 | -0.152 | 0.47 | 1.98 | 0.37 | 1.28 | 0.0434 | 1.08 |
| O=C1c2ccccc2[C@](Cc2ccccc2I)(C(=O)NCCN2CCOCC2)[C@H](c2ccc(CO)cc2)N1Cc1ccccc1 | 0.673 | -0.52 (inactive) | 0.533 | -0.0468 | 0.377 | 1.28 | 0.369 | 1.3 | 0.286 | 1.12 |
| C=C[C@@H](C)[C@H](OC(=O)Nc1ccc(SC)cc1)c1ccc(OCCO)cc1 | -0.145 | -0.109 (inactive) | 0.132 | -0.259 | 0.449 | 0.476 | -0.0181 | -0.867 | -0.61 | -0.345 |
| COC(=O)C(CC#Cc1ccc2c(c1)[C@]1(C(=O)N2)[C@H](C(=O)O)[C@H]2C(=O)O[C@H](c3ccccc3)[C@H](c3ccccc3)N2[C@@H]1c1ccccc1OCCO)C(=O)OC | 0.788 | -0.051 (inactive) | 0.277 | 0.054 | 0.684 | 1.62 | 1.11 | 1.32 | 0.364 | 1.15 |
| C=CC[C@]12N=C(c3ccc(OCCCO)cc3)O[C@H]1c1ccccc1N(C)C2=O | 0.0095 | 2.56 (inactive) | 0.336 | 0.0424 | 0.308 | 2.73 | 1.14 | 1.21 | 0.76 | 0.989 |
| CCCCN1CC=CC23O[C@@H]4/C=C\CCC(C)OC(=O)C4[C@H]2C(=O)N(CCCCCCO)[C@@H]3C1=O (stereo not given in full) | 0.5 | -0.59 (inactive) | -0.307 | -0.228 | 0.86 | 0.177 | 0.54 | -0.168 | -0.361 | -0.34 |
| CC(CO)N1C(=O)[C@@H]2C3C(=O)OCCC/C=C\[C@H]3OC23C=CCN(Cn2nnc4ccccc42)C(=O)[C@@H]13 (stereo not given in full) | 0.717 | 0.323 (inactive) | -0.192 | -0.14 | 0.869 | -0.202 | -0.237 | -1.07 | 0.034 | -1.01 |
| C=C(CCCC)/C(=C/C[C@@H](OC(C)=O)c1ccc(CO)o1)c1cc(C(=O)OC)ccc1OC | 0.557 | 0.378 (inactive) | -0.0195 | -0.0741 | 0.57 | 0.69 | 0.557 | 1.29 | 0.182 | 0.851 |
| CC(=O)NCCCC[C@@H]1NC(=O)[C@@H]2C[C@H](C(=O)O)[C@H](c3ccc(O)cc3)N2C1=O | -0.757 | 1.77 (inactive) | -0.594 | -0.1 | 0.658 | -0.0142 | -0.0574 | -1.04 | -0.755 | 0.092 |
| COCCOC(=O)N1C(=O)[C@@]2(c3cc(C#CC4(O)CCCCCC4)ccc31)[C@H](c1ccccc1OCCO)N1[C@H](c3ccccc3)[C@H](c3ccccc3)OC(=O)[C@H]1[C@@H]2C(N)=O | -0.205 | -0.02 (inactive) | 0.0282 | -0.0942 | 0.378 | 0.994 | -0.394 | 1.31 | 0.476 | 1.15 |
| COc1cc2c(cc1OC)CN(C(=O)[C@H]1[C@@H]3C(=O)O[C@@H](c4ccccc4)[C@@H](c4ccccc4)N3[C@@H](c3ccc(OCCO)cc3)[C@]13C(=O)Nc1ccc(C#CC4(O)CCCCCC4)cc13)CC2 | 0.822 | -0.195 (inactive) | -0.337 | -0.126 | 0.619 | 1.52 | 0.491 | 1.29 | 0.739 | 1.18 |
| CCCC[C@@H]1C[C@H]1[C@@H](NC(=O)c1cccnc1)c1ccc(-c2ccccc2)cc1 | -0.294 | -0.0683 (inactive) | -0.306 | -0.174 | -0.357 | 0.208 | -0.193 | -0.0982 | -1.56 | -0.633 |
| COC(=O)[C@]1(CCS(=O)(=O)c2ccccc2)N=C(c2ccc(OCCCO)cc2)O[C@@H]1c1ccccc1CN=[N+]=[N-] | -0.453 | -0.139 (inactive) | 0.0357 | 0.062 | 0.416 | 1.95 | 0.472 | 1.29 | -0.0531 | 0.848 |
| COc1ccc([Si](C)(C)[C@H]2[C@H](CCn3cc(CCO)nn3)O[C@@]3(C(=O)N(Cc4ccc(N5C(=O)c6cccc7cccc5c67)cc4)c4ccccc43)[C@@H]2C)cc1 | 0.627 | -0.777 (inactive) | 0.0996 | -0.14 | 0.345 | 1.04 | 0.303 | 1.29 | 0.628 | 0.962 |
